In the library only some 4.1% were active in any assay of this set; here they are far more common.
hcDAF-12 act = activates DAF-12 receptor from parasite H. contortus | HEK293 hcDAF-12 lit1-tk-luc reporter, luminescence; 0% DMSO, 100% Δ7-dafachronic acid | activation, % at 6.8 µM | 1.4% of 370,000 active;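 active means activation above the mean of all tested compounds plus 3 SD, cut at about 5.5% in these data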;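 further: 100% = response to 3 µM Δ7-dafachronic acid high control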
DAX1 inh-1 = DAX1 (NR0B1) inhibition, primary screen | HEK293T StAR-luciferase reporter, SF-1/DAX-1 repression relief | inhibition, % at 6.8 µM | 1.1% of 370,000 active | AID 652010;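 active means inhibition above the mean over all tested compounds plus 3 SD, cut at about 3.6% in these data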;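 further: 0% = DAX-1 cells with DMSO and 100% = cells lacking DAX-1 with DMSO; higher inhibition means more luminescence from relief of DAX-1 repression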
ssDAF12 agonist = activators of S. stercoralis DAF-12 nuclear receptor; 1% of 370,000 active; activation, % at 6.8 µM; HEK293 ssDAF-12/GRIP1 lit1-tk-luc reporter, luminescence; % of 3 µM dafachronic acid response;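 active means activation above the mean over all tested compounds plus 3 SD, cut at about 0.9% in these data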;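 further: 0% = DMSO-only wells and 100% = 3 µM delta7-dafachronic acid wells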
hgDAF12 agonist = agonists of H. glycines DAF-12 nuclear receptor | 1.8% of 370,000 active | HEK293 GAL4-hgDAF12 UAS-luciferase reporter, agonist luminescence; normalized to butyrate control | activation, % at 6.8 µM;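 active means activation above a cutoff set at the mean of all screened compounds plus 3 SD, cut at about 10% in these data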;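 further: 0% = DMSO wells and 100% = sodium butyrate wells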
DAX1 inh-2 = inhibits human nuclear receptor DAX1 | inhibition, % at 6.75 µM | HEK293 Gal4-DAX1 luciferase reporter, luminescence | 0.99% of 340,000 active | AID 504766 | P51843;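 active means inhibition above the mean over all tested compounds plus 3 SD, cut at about 4.2% in these data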;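 further: 0% = DAX1-transfected cells with DMSO and 100% = empty-vector control cells with DMSO; inhibition shows as a rise in luminescence from relieved DAX1 repression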
LXR ag = activates human LXR-beta, counter-screen for hcDAF-12 agonists. shares compounds with hcDAF-12 act. HEK293 Gal4-LXR tk-luc reporter, luminescence, 24 h; normalized: DMSO 0%, positive control 100%. activation, % at 6.8 µM. 3,400 tested, under 10 active;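 active means mean percent activation of the reporter above a cutoff set as the average over tested compounds plus their standard deviation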
Target sequence (P55055 whole entry, looked up, the tested form may be a part): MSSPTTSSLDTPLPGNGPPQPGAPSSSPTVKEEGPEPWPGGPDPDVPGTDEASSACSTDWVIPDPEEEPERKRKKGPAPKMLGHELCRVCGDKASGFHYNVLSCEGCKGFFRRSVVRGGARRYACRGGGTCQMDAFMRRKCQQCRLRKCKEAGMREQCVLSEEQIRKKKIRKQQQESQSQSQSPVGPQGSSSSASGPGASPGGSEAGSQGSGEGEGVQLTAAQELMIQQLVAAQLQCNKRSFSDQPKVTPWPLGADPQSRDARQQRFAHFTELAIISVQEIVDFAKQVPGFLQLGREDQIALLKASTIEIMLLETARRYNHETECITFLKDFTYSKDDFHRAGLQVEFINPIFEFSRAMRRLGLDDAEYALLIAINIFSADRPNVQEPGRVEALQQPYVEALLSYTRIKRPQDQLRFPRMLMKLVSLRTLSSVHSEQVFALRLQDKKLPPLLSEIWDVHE
hcDAF12 ag = confirmation of H. contortus DAF-12 agonists; shares compounds with hcDAF-12 act; HEK293 hcDAF-12 lit1-tk-luc reporter, luminescence; % of Δ7-dafachronic acid response; activation, % at 6.8 µM; 61% of 3,400 active;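 active means mean activation across triplicate tests above the threshold derived from the earlier primary screen, cut at about 5.5% in these data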;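 further: 0% = DMSO only wells and 100% = 3 µM Δ7-dafachronic acid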
hgDAF12 conf = hgDAF-12 agonism, confirmation assay | AID 743050 | HEK293 GAL4-hgDAF12 luciferase reporter, agonist mode; percent of butyrate response | 80% of 3,300 active | activation, % at 6.8 µM | shares compounds with hgDAF12 agonist;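 active means mean activation over triplicate wells above the hit cutoff derived from the earlier primary screen, cut at about 11% in these data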;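 further: 0% = DMSO low control and 100% = 2 mM sodium butyrate high control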
LXRb DAF12 ctr = counter-screen for DAF-12 agonists: agonists of human LXR-beta. shares compounds with hgDAF12 agonist. HEK293 Gal4-LXR luciferase reporter, 24 h. activation, % at 6.8 µM. 3,300 tested, under 10 active. AID 743051;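 active means mean activation of the triplicate above a set limit carried over from the primary screen, none filed active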
An asterisk follows results filed as active; . = no result given.

SMILES	hcDAF-12 act	DAX1 inh-1	ssDAF12 agonist	hgDAF12 agonist	DAX1 inh-2	LXR ag	hcDAF12 ag	hgDAF12 conf	LXRb DAF12 ctr
COc1ccc(-c2cnc(C(O)c3ccccc3)[nH]2)cc1 (centres undefined)	6.7*	4.3*	-1	8	.	1	7.1*	.	.
CC(C)c1ccc(S(=O)(=O)N2CCN(CC(=O)c3ccc(O)c(O)c3)CC2)cc1	0	0	-1	1	-1	.	.	.	.
COC[C@@H]1CCCN1c1cccc2c1S(=O)(=O)N(C1CC1)CCCO2	-1	0	-1	-2	.	.	.	.	.
O=C(Nc1nc2ccc(Cl)cc2s1)c1ccco1	7.4*	4	0	16*	1	1	6.6*	17*	1
CN1CCN(c2ccc(C(=O)c3ccc(F)cc3)cc2)CC1	8.9*	2	-1	12*	2	1	5	.	.
Cc1cc(SCC(=O)c2ccc(Cl)cc2)nc(=O)[nH]1	6.8*	3	1.3*	15*	1	2	5.8*	15*	1
COc1cccc(CNC(=O)CCNC(=O)c2ccco2)c1	0	0	-1	0	2	.	.	.	.
O=C(O)c1cc(=O)c2c(Cl)cc(Cl)cc2[nH]1	0	0	-1	2	1	.	.	.	.
Cc1cnc(NC(=O)Nc2ccc(OCc3ccccc3)cc2)c(Br)c1	7.3*	0	0	6	0	0	2	.	.
O=C(Nc1ccc2ccccc2n1)c1ccccc1Cl	7.2*	1	0	16*	3	2	5.7*	18*	1
O=C(C(=O)N1CCC(CNS(=O)(=O)c2ccc(C(F)(F)F)cc2)CC1)c1cccs1	0	-1	-1	-1	.	.	.	.	.
Nc1c(C(=O)N2CCN(c3ccccc3)CC2)nnn1Cc1ccc(Cl)cc1	-3	-2	-2	1	.	.	.	.	.
COCCN1C(=O)[C@H]2C[C@@]13O[C@H](C1CCCCC1)N=C3CC1c3ccccc3C[C@@]12C (some centres undefined)	-2	0	-1	-3	.	.	.	.	.
N#CCC[C@H]1CC[C@]2(CCCN(C(=O)C3CCCC3)C2)O1	-4	0	-1	-1	.	.	.	.	.
O=C1Cc2ccccc2C(=O)N1CCc1ccccc1	6.9*	0	0	6	4.7*	0	4	.	.
O=C(c1ccccc1)n1c(=S)nc2ccccn21	15*	3	1.1*	16*	3	2	14*	17*	1
CC(C)c1ccc(NCCC(=O)c2cccs2)cc1	1	0	-2	7	4	.	.	.	.
Cc1cc(C)cc(N(CC(=O)NC2CCC(C)CC2)S(=O)(=O)c2ccc(Cl)s2)c1 (centres undefined)	-2	0	0	6	.	.	.	.	.
COc1ccc(-c2nc3ccccn3c2Cl)cc1	15*	3	3.2*	14*	0	2	19*	24*	1
O=C(Nc1nnc([C@H]2C[C@H](O)[C@@H](CO)O2)s1)c1cccc(C(F)(F)F)c1	-2	1	-1	0	.	.	.	.	.
Cc1ccc(NC(=O)c2cnccn2)cc1	4	3	-1	7	4	.	.	.	.
COc1cc(/C=N/Nc2ccc(C(=O)O)cc2)ccc1O	6.8*	3	0	6	-2	1	6.4*	.	.
COc1ccccc1-c1cc(=O)c2c(O)ccc([N+](=O)[O-])c2o1	0	0	-1	4	2	.	.	.	.
O=C(Nc1ccc2c(c1)OCO2)c1ccc(Br)s1	13*	4.3*	1.6*	25*	2	2	15*	22*	1
CC(C)C1=CC2C3C(C(C(C)C)=CC(=O)[C@@]3(C)O)C1C(=O)C2(C)O (some centres undefined)	0	1	-1	-2	.	.	.	.	.
